Potency and affinity values are given separately.
Each molecule was assayed against HMG-CoA reductase [Enterococcus faecalis] (UniProt Q9FD70) (assay: inhibitors of E. faecalis class II HMGR, confirmation, biochemical, Enterococcus faecalis (AID 1233;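 further: 0% = full reaction carrier wells and 100% = background wells lacking mevalonate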)). Conditions: purified E. faecalis HMGR, NADPH absorbance 340 nm kinetics; series mostly up to 100 µM; inhibition: at the top concentration.

inhibition, inactive:
Cc1[nH]nc2c1C(CCc1ccccc1)C(C#N)=C(N)O2 (configuration not stated) -4.55%, COc1ccc(C2C(C(C)=O)=C(Nc3ccccc3)CC(C)(O)C2C(C)=O)cc1OC (configuration not stated) -6.21%, CCN1C(=O)/C(=C/c2cn(C)nc2C)SC1=S -13.8%, Cc1ccccc1NC(=O)Cn1c(CCC(=O)O)ccc1-c1cccs1 -2.46%, COc1ccccc1N1CCN(CC(=O)c2c(N)n(C)c(=O)n(C)c2=O)CC1 -3.15%, OC(COc1ccc(Cl)cc1)CN1CCCCC1 (configuration not stated) -2.07%, COc1ccc(NC(=O)C2=C(C)NC(=O)NC2c2cccc(OC)c2OC)c(OC)c1 (configuration not stated) -5.97%, Brc1ccc(/C=N/Nc2ncnc3c2cnn3Cc2ccccc2)cc1 -21.9%, COc1oc(-c2ccc(Cl)cc2)nc1C(F)(F)F -9.81%, CC(C)(C)C(=O)N1CCC[C@H]1C(O)(c1ccccc1)c1ccccc1 -3.19%, CC(C)OC(=O)NC(C)(C)COC(=O)Nc1cccc(Cl)c1 -4.08%, Cc1ccsc1C(=O)C1CCCN(Cc2cc(F)ccc2-n2cccn2)C1 (configuration not stated) -5.9%, CCCSc1nnc2n(N)c(=O)c3ccccc3n12 -3.93%, CC(NCCC(c1ccccc1)c1ccccc1)c1ccccc1 (configuration not stated) -3.54%, O=C1c2ccccc2NC(c2ccc(Cl)cc2Cl)N1O (configuration not stated) -1.95%, Cc1ccc(OCC(O)CN2C(=O)NC(C)(C)C2=O)cc1 (configuration not stated) -9.46%, C=CCN1CCN(C(c2cc(OC)ccc2OC)c2nnnn2CC2CCCO2)CC1 (configuration not stated) 0.95%, Cc1nn(CCC(=O)NNC(=S)Nc2ccc([N+](=O)[O-])cc2)c(C)c1[N+](=O)[O-] -3.33%, O=C(NCCCn1ccnc1)c1ccc(S(=O)(=O)N2CCOCC2)cc1 -1.4%, Cc1nn(Cc2ccc(Cl)cc2)c(Cl)c1/C=N/NC(=O)CNc1ccccc1F -2.81%, COC(=O)C(C(=O)OC)c1ccc(N)cc1 0.61%, Cc1ccccc1NC(=O)Cn1nnc(S(=O)(=O)c2ccc(C(C)(C)C)cc2)c1N -8.15%, Cn1cnnc1Sc1ccc(C(=O)OCC(=O)NC2CC2)cc1[N+](=O)[O-] -7.72%, Cc1ccccc1-n1nc(C)c2cc(C(=O)N3CCN(S(=O)(=O)c4ccc(F)cc4)CC3)sc21 -8.54%, NS(=O)(=O)c1ccc(N2C(=O)C3C4CC(C(Br)C4Br)C3C2=O)cc1 (configuration not stated) -8.3%, CCC1(CC)C(=O)NN(c2ccccc2)C1=O -1.66%, COc1cc(C2CC(=O)N(CC(=O)NCC3CCCO3)c3ccccc3S2)cc(OC)c1OC (configuration not stated) -0.73%, CCOC(=O)C1CCN(C(=O)c2c(-c3ccccc3)noc2C)CC1 -3.39%, COc1ccc(CCNC(=O)c2ccccc2Cl)cc1OC -0.95%, CC(C)(C)Cc1nnc(NS(=O)(=O)c2ccccc2)s1 -3.39%, C=CCn1c(C)c(C(C)=O)c(N2CCCC2)nc1=S 0.13%, CC(=O)Oc1ccccc1-c1nc(C)nc(N(C)C(C)=O)n1 -1.06%, O=C(NCc1cccs1)c1cc2c(s1)CS(=O)(=O)C2 -3.82%, CN(CCOC(=O)c1cccc(Br)c1)C(C)(C)C -4.97%, CCN1C(=O)/C(=C\C=C\c2ccccc2[N+](=O)[O-])SC1=S -12.6%, Cc1ccc(/C=C/S(=O)(=O)NCC(=O)O)cc1 0.69%, O=C1CN(C(=O)CSc2nc3cc(Cl)ccc3c(=O)n2Cc2ccccc2)c2ccccc2N1 -1.36%

— PubChem BioAssay AID1233 (SRMLSC, 2008)
